Results published in PubChem BioAssay (NCI).
About 79,000 compounds went through this panel and 15% of them were active in at least one assay; those are over-represented in the sample as a whole. Rule as the data show it: active = growth inhibition above about 70%; inactive = the rest.

Tests used:
[1] = NCI Yeast Anticancer Drug Screen. Data for the rad50 strain (AID 155);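 also: 0% = growth of vehicle-only cultures of the same strain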; conditions: S. cerevisiae rad50 strain growth inhibition; at 50.0 µM; active compounds read high
Procedure, shortened: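 Compounds were tested on a yeast strain with an engineered DNA damage repair alteration; the reported value is growth inhibition normalised to vehicle treatment.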

[2] = NCI Yeast Anticancer Drug Screen. Data for the mec2-1 strain (AID 157); conditions: S. cerevisiae mec2-1 strain, at 50.0 µM, active compounds read high
Procedure, shortened: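 Test agents were screened against the mec2-1 yeast strain, with defined DNA repair or cell cycle alteration. Growth was scored as inhibition against vehicle-only controls.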

[3] = NCI Yeast Anticancer Drug Screen. Data for the sgs1 mgt1 strain (AID 161);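 also: 0% = growth of cultures given vehicle only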; conditions: S. cerevisiae sgs1 mgt1 strain, at 50.0 µM, active compounds read high
Procedure, shortened: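 Test agents were incubated with a DNA-repair-mutant yeast strain. Growth was then read and compared against vehicle-treated controls.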

[4] = NCI Yeast Anticancer Drug Screen. Data for the cln2 rad14 strain (AID 165);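 also: 0% = growth equal to vehicle treated cultures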; conditions: S. cerevisiae cln2 rad14 strain, at 50.0 µM, active compounds read high
Procedure, shortened: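 Growth of compound-exposed yeast (cln2 rad14 genotype) measured and expressed as inhibition relative to vehicle.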

[5] = NCI Yeast Anticancer Drug Screen. Data for the bub3 strain (AID 167); conditions: S. cerevisiae bub3 mutant strain, at 50.0 µM, active compounds read high
Procedure, shortened: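 Growth of a checkpoint-deficient yeast mutant is measured after compound exposure. Values represent inhibition relative to vehicle.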

[6] = NCI Yeast Anticancer Drug Screen. Data for the mlh1 rad18 strain (AID 175); conditions: S. cerevisiae mlh1 rad18 strain growth inhibition; at 50.0 µM; active compounds read high
Procedure, shortened: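 In this whole-cell yeast screen, a strain with altered DNA damage repair is challenged with compound, and its growth is measured against matched vehicle-treated controls.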

Measured: growth inhibition

CC1=Nc2c(ccc3c2C(=O)c2ccccc2C3=O)NC(c2ccncc2)C1 (stereo unspecified)
inactive: [1] 31.1% | [2] 5% | [3] 47.6% | [4] 17.6% | [5] 0.35% | [6] 12.4%

COc1ccc2c(c1)OC1c3ccccc3OCC21 (stereo unspecified)
inactive: [1] 26.1% | [2] 11.6% | [3] 15.8% | [4] 12.3% | [5] 27.9% | [6] 30.2%

COc1cc([N+](=O)[O-])ccc1P(=O)(O)O
inactive: [1] 2% | [2] -5.65% | [3] -1.4% | [4] -4.35% | [5] -9.95% | [6] 14.1%

Cc1ccc(N=N/C(=N/NC(=O)c2cc(Cl)ccc2C(=O)c2ccccc2)c2ccc(N(CCC#N)CCC#N)cc2C)cc1
inactive: [1] -8.5% | [2] 2.5% | [3] -18.5% | [4] -2.1% | [5] -23.6% | [6] 5.2%

O=[N+]([O-])c1ccc(N/N=C\C2CC=C3c4ccccc4CCC3C2/C=N\Nc2ccc([N+](=O)[O-])cc2[N+](=O)[O-])c([N+](=O)[O-])c1 (stereo unspecified)
inactive: [1] 0.75% | [2] 3.1% | [3] -15.1% | [4] -9.7% | [5] -3.3% | [6] -5.85%

Cc1n(Cc2ccccc2)nc2sc(N)n[n+]12
inactive: [1] -32% | [2] -9.45% | [3] -56.3% | [4] -0.55% | [5] -4.65% | [6] -6.95%

C#[N+]CCOP(=O)(OCC1OC(n2cc(C)c(=O)[nH]c2=O)CC1N=[N+]=[N-])O[C@H]1CC[C@@]2(C)C(=CC[C@H]3[C@@H]4CC[C@H](C(C)/C=C/C(CC)C(C)C)[C@@]4(C)CC[C@@H]32)C1 (stereo partly specified)
inactive: [1] -32.3% | [2] -14.4% | [3] -23.1% | [4] -7.4% | [5] 7.5% | [6] -19.1%

Cn1c(=O)c2c(-c3ccccc3)cc(-c3ccccc3)nc2n(C)c1=O
inactive: [1] -18.8% | [2] -16.1% | [3] 1.95% | [4] -30.7% | [5] -10.7% | [6] -21.4%

O=C(O)Cc1c(-c2ccc([N+](=O)[O-])cc2)c(=O)oc2cc(O)ccc12
inactive: [1] 28.4% | [2] 4.15% | [3] 9% | [4] 20.1% | [5] 41% | [6] 11.7%

CC(C)Oc1c(NCCO)c2cc(Cl)ccc2oc1=O
inactive: [1] -3.5% | [2] 10.9% | [3] 20.5% | [4] -66.2% | [5] -1.1% | [6] -12.1%

N#CC1(N(O)C(=O)Nc2ccccc2)CCCCC1
inactive: [1] 5.55% | [2] -10.3% | [3] -0.4% | [4] -7.05% | [5] 5.8% | [6] -13.1%

CCOC(=O)CNc1nc(Cl)nc(NCC(=O)OCC)n1
inactive: [1] 3.05% | [2] -4.6% | [3] -0.05% | [4] -43.2% | [5] 28.9% | [6] 1.4%

CCOC(=O)CCCN(c1ccc(OC)c(OC)c1)S(=O)(=O)c1ccc(C)cc1
inactive: [1] 32.1% | [2] 12.7% | [3] 43% | [4] 18.8% | [5] 16.4% | [6] 34.2%

O=C1c2cc3ccccc3cc2NC(O)c2cccn21 (stereo unspecified)
inactive: [1] 9.4% | [2] 4.6% | [3] 1.15% | [4] 27.4% | [5] 13.4% | [6] 13.2%

CC(=O)C1C[C@]2(O)[C@@]3(C)CO[C@]2(C)CC1(O)C3 (stereo partly specified)
inactive: [1] 3.45% | [2] 11.4% | [3] 17.9% | [4] 7.2% | [5] 20.2% | [6] 12.9%

Cc1ccc(S(=O)(=O)Nc2ccc(C(=O)Cl)cc2)cc1
inactive: [1] 4.8% | [2] 25.4% | [3] 23.5% | [4] 6.9% | [5] 27.4% | [6] 11.8%

Cc1ccc(/C=C2/NC(=S)SC2=O)cc1
inactive: [1] -14.1% | [2] -3.6% | [3] 14.6% | [4] 12% | [5] 1.75% | [6] -30.4%

N#CC(N)=NC1CCC(C2CCC(O)CC2)CC1 (stereo unspecified)
inactive: [1] 6.65% | [2] 2.4% | [3] -6.25% | [4] -1.3% | [5] 16.1% | [6] 10.7%

O=C(Nc1cc(Cl)c(Cl)cc1Cl)N1CCOCC1
inactive: [1] 0.15% | [2] -30.7% | [3] -11.2% | [4] 5.25% | [5] -6.1% | [6] -5.15%

COc1ccc(Cl)cc1NC(=O)Nc1ccc(SC)cc1
inactive: [1] 24.1% | [2] 50.6% | [3] 56.5% | [4] 20.8% | [5] 33% | [6] 35.5%

CC(C)(C)[N]=[V]([Cl])([Cl])[Cl]
inactive: [1] 3.65% | [2] -0.65% | [3] -7.3% | [4] -6.35% | [5] -10.6% | [6] -10.1%

N#Cc1c(-c2ccc(Cl)cc2)cn2c1[nH]c(=O)c1cc(Br)ccc12
inactive: [1] 6.45% | [2] 0.95% | [3] -18.4% | [4] -12.6% | [5] -3.4% | [6] 14.4%

COc1ccc(NS(=O)(=O)c2ccc(NC(=O)NCCCl)cc2)nn1
inactive: [1] 13% | [2] -0.2% | [3] -9.85% | [4] 8.95% | [5] 2.55% | [6] 5.85%

N#CN=CN1CCN(c2ccccc2)CC1
inactive: [1] 4.8% | [2] -11.2% | [3] -0.15% | [4] -22.6% | [5] -5.4% | [6] -11.9%

N#C/C(=N/Nc1nc[nH]c1C(N)=O)C(=O)Nc1ccccc1
inactive: [1] 8.6% | [2] 20.9% | [3] 16.6% | [4] -0.1% | [5] -0.6% | [6] 26.1%

CC(=O)/C(=C\c1ccc([N+](=O)[O-])cc1)C(=O)CCN(C)C
inactive: [1] 5.25% | [2] 28.1% | [3] 34.9% | [4] -5.3% | [5] 13.4% | [6] -41.2%

OCC(F)(F)C(F)(F)C(F)(F)C(F)(F)C(F)(F)C(F)(F)C(F)(F)C(F)F
inactive: [1] 23.9% | [2] -11.2% | [3] -30.8% | [4] -11.5% | [5] 5.15% | [6] 8.6%

O=C(Cl)c1cc(C(=O)Cl)cc(C(=O)Cl)c1
inactive: [1] -28.6% | [2] -51.2% | [3] -24.2% | [4] 7.15% | [5] -28.4% | [6] -28.6%

O=C1CCCCC1COCC1CCCCC1=O (stereo unspecified)
inactive: [1] -4.8% | [2] 2.65% | [3] -2.15% | [4] -17.6% | [5] 5.25% | [6] -21.4%

c1ccc(-c2nnc(-c3ccccc3)c3nonc23)cc1
inactive: [1] 0.55% | [2] 14.6% | [3] 9.1% | [4] -12.8% | [5] 12.6% | [6] -22.3%

CCOC(=O)CCc1ccco1
inactive: [1] 3.15% | [2] -5.7% | [3] -4.45% | [4] 4.15% | [5] 9.1% | [6] 15.2%

CSc1nc[nH]c1C(N)=S
inactive: [1] -13.1% | [2] 3% | [3] 2.6% | [4] -7.4% | [5] -24.4% | [6] 8.7%

C[N+](C)(C)C1=CC=CC=C1.Br[Br-]Br
inactive: [1] 22.5% | [2] -29.6% | [3] 0.15% | [4] 4.7% | [5] 11.6% | [6] -2.25%

CCCCC(CC)CCC(O)C(O)C(C)C (stereo unspecified) (tested in a mixture with another compound)
inactive: [1] -3.85% | [2] 3.2% | [3] -7.8% | [4] -14.3% | [5] -8.95% | [6] -14.8%

COC(=O)C(OC)(OC)C(O)c1ccccc1 (stereo unspecified)
inactive: [1] 34.4% | [2] 4.6% | [3] 49% | [4] 4.95% | [5] -9.35% | [6] 6.8%

O=C1CCC(=O)N1Cc1ccc(Cl)cc1
inactive: [1] -4.7% | [2] 5.5% | [3] -1.1% | [4] -13.6% | [5] -3.8% | [6] -4.1%

CCN1CCC(CC(c2ccccc2)c2ccccc2)C1 (stereo unspecified)
inactive: [1] 19.4% | [2] -6.75% | [3] 34.2% | [4] -4.95% | [5] 10.1% | [6] 7%

Cc1nc(=S)c2[nH]c(=S)[nH]c2[nH]1
inactive: [1] -2.7% | [2] -16.1% | [3] -3.8% | [4] -18.8% | [5] -1.9% | [6] -8.2%

CC(C)(C#N)OC(=O)Nc1c(Cl)cccc1Cl
inactive: [1] 2.4% | [2] -23.2% | [3] 5.15% | [4] 3.6% | [5] 11.2% | [6] 6.5%

COc1cc(OC)c(OC(=O)CCl)c(OC)c1
inactive: [1] -3.85% | [2] 1.3% | [3] 3.2% | [4] 1.7% | [5] 11.2% | [6] 17.4%

CC(=O)c1ccc(O)c(C=O)c1O
inactive: [1] 11.7% | [2] 9.3% | [3] 27.1% | [4] 2.65% | [5] -2.9% | [6] 31.9%
